Some test systems named below: SK-MEL-2 melanoma; EKVX NSCLC; SN12C renal; UO-31 renal; ACHN renal; CAKI-1 renal; A498 renal; CCRF-CEM leukemia; MOLT-4 leukemia; RPMI-8226 leukemia; OVCAR-8 ovarian; OVCAR-5 ovarian; OVCAR-4 ovarian; SK-OV-3 ovarian; IGROV1 ovarian; OVCAR-3 ovarian; HS 578T breast; NCI/ADR-RES ovarian; TK-10 renal; SR leukemia.
Holding throughout (test): NCI-60 one-dose screen, 48 h (100 = growth as untreated, 0 = no growth, -100 = all killed)
What all share (conditions): 10 µM unless noted

Compounds without any hit were thinned out: in the full panel of roughly 83,000, 20% have a hit.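 The endpoint reported here, percent growth, reads 100 for growth as untreated, 0 for no net growth and -100 for all cells dead.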 A number with no mark means an inactive call. The source made the active and inactive calls. Rule for the calls: active = growth percent below 10; inactive = the rest.

With `CC1=CC(=NN=c2cc(C)n([O-])c(C)c2)C=C(C)[N+]1=O`, the growth in the assay with SK-MEL-2 melanoma is 84.7%; in the assay on EKVX NSCLC it was 110%; with SN12C renal it was 92.1%; in the assay on UO-31 renal, 85.7%; in the assay with ACHN renal it was 110%; with CAKI-1 renal, 98.2%. Also, the growth in the assay on A498 renal was 124%; with CCRF-CEM leukemia it was 91.7%; with MOLT-4 leukemia it was 81.7%; in the assay with RPMI-8226 leukemia, 67.4%; with OVCAR-8 ovarian, 86.2%; with OVCAR-5 ovarian it was 110%. Besides, the growth was 78% in the assay with OVCAR-4 ovarian; 111% in the assay on SK-OV-3 ovarian; 89.2% in the assay on IGROV1 ovarian; 110% in the assay on OVCAR-3 ovarian; 98.8% in the assay with HS 578T breast; 111% in the assay on NCI/ADR-RES ovarian.
Consider `CSc1nc(Nc2cccc(NC(=O)CCl)c2)c(C#N)c(-c2cccc([N+](=O)[O-])c2)n1`, for which the growth in the assay on SK-MEL-2 melanoma is 57.5%; in the assay on EKVX NSCLC, 74.1%; with SN12C renal it was 34%; with UO-31 renal, 67.2%; with ACHN renal it was 84.2%; in the assay with CAKI-1 renal, 52.2%. The growth with A498 renal was 96.6%; in the assay with CCRF-CEM leukemia, -14.4% (active); in the assay with MOLT-4 leukemia, 1.11% (active); with RPMI-8226 leukemia, -14.1% (active); in the assay on OVCAR-8 ovarian, 37%; with OVCAR-5 ovarian it was 78.7%. For the same compound, the growth with OVCAR-4 ovarian is 28.7%; in the assay with SK-OV-3 ovarian, 95.5%; in the assay on IGROV1 ovarian it was 0.383% (active); with OVCAR-3 ovarian, 6.67% (active); in the assay on HS 578T breast, 52%; in the assay with NCI/ADR-RES ovarian, 56.7%.
On to `Nc1ccn(-c2ccc(Br)cc2)c(=O)n1`, for which the growth with SK-MEL-2 melanoma is 87.9%; in the assay on EKVX NSCLC, 95.8%; in the assay on SN12C renal, 115%; in the assay on TK-10 renal, 113%; in the assay with ACHN renal, 111%; with CAKI-1 renal, 87.2%. The growth in the assay on A498 renal was 99.5%; in the assay with CCRF-CEM leukemia, -23.5% (active); with MOLT-4 leukemia, 107%; with RPMI-8226 leukemia it was 95.9%; in the assay on OVCAR-8 ovarian, 117%; in the assay on OVCAR-5 ovarian, 84%. Moreover, the growth was 104% in the assay on OVCAR-4 ovarian, 162% with SK-OV-3 ovarian, 48% in the assay with OVCAR-3 ovarian and 89.5% in the assay on NCI/ADR-RES ovarian.
For the compound `CCN1CCN(c2nc(NCCCNc3ccnc4cc(Cl)ccc34)c3ccccc3n2)CC1`, the growth with SK-MEL-2 melanoma is -10.5% (active); with EKVX NSCLC, 63.1%; in the assay on SN12C renal, 48.2%; in the assay with UO-31 renal, -5.29% (active); with ACHN renal, 5.28% (active); with A498 renal, 81%. The growth is 12.2% in the assay with CCRF-CEM leukemia; 13.6% with MOLT-4 leukemia; -33.3% (active) with SR leukemia; -10% (active) in the assay on RPMI-8226 leukemia; 16.6% with OVCAR-8 ovarian; 55.1% with OVCAR-5 ovarian. Besides, the growth with OVCAR-4 ovarian was 48%; in the assay on SK-OV-3 ovarian, 60%; in the assay with IGROV1 ovarian it was 59.3%; in the assay on OVCAR-3 ovarian it was 54%; with HS 578T breast it was 78.8%; in the assay on NCI/ADR-RES ovarian it was 92.6%.
Take `CC(=O)c1cc(C(=O)c2ccc3c(c2)Sc2ccccc2N3)n2ccccc12`: the growth with SK-MEL-2 melanoma is 20.3%; in the assay on EKVX NSCLC, 41.2%; in the assay with UO-31 renal, 19.9%; in the assay with TK-10 renal, 59.2%; in the assay on ACHN renal, 26.2%; in the assay on CAKI-1 renal it was 24.1%. Besides, the growth was -11.9% (active) in the assay with A498 renal; 5.4% (active) in the assay with CCRF-CEM leukemia; 13.9% in the assay with MOLT-4 leukemia; 9.43% (active) in the assay on SR leukemia; 5.63% (active) with RPMI-8226 leukemia; 6.54% (active) in the assay on OVCAR-8 ovarian. Moreover, the growth with OVCAR-5 ovarian was 68.2%; in the assay with OVCAR-4 ovarian, 40.9%; with SK-OV-3 ovarian it was 9.84% (active); in the assay with IGROV1 ovarian, 15%; in the assay on OVCAR-3 ovarian, -16.8% (active); in the assay on HS 578T breast, 24.9%. For the same compound, the growth with NCI/ADR-RES ovarian is 22.1%.
Regarding `CCC#CC[C@H](O)C/C=C1/C(=O)C=C[C@@H]1C/C=C\CCCC(=O)OC`, the growth is -35.8% (active) with SK-MEL-2 melanoma; 23.7% in the assay with EKVX NSCLC; -65.4% (active) in the assay on UO-31 renal; 2.33% (active) with TK-10 renal; -82.8% (active) with ACHN renal; -18.3% (active) with CAKI-1 renal. In addition, the growth in the assay with A498 renal was 95.7%; in the assay with CCRF-CEM leukemia, -8.8% (active); in the assay on MOLT-4 leukemia it was 1.17% (active); in the assay on SR leukemia it was -8.41% (active); with RPMI-8226 leukemia, -13.6% (active); in the assay with OVCAR-8 ovarian, 7.14% (active). In addition, the growth with OVCAR-5 ovarian is 32.4%; in the assay with OVCAR-4 ovarian, 29.1%; in the assay on SK-OV-3 ovarian it was 35.5%; in the assay with IGROV1 ovarian, 14%; in the assay on OVCAR-3 ovarian it was 12.5%; with HS 578T breast, 52.6%. In addition, the growth in the assay on NCI/ADR-RES ovarian is 14.4%.
For `COc1cc(-c2nn(-c3ccc(Br)cc3)cc2C(=O)O)ccc1O`, the growth is 83.1% in the assay with SK-MEL-2 melanoma; 87.2% in the assay on EKVX NSCLC; 109% in the assay on SN12C renal; 82.4% in the assay with UO-31 renal; 112% in the assay on ACHN renal; 107% in the assay with A498 renal. Moreover, the growth in the assay on CCRF-CEM leukemia is 90.1%; in the assay on MOLT-4 leukemia, 78.7%; with SR leukemia, 84.1%; in the assay with RPMI-8226 leukemia, 95.7%; in the assay with OVCAR-8 ovarian, 105%; with OVCAR-5 ovarian, 122%. For the same compound, the growth was 101% in the assay with OVCAR-4 ovarian; 100% in the assay with SK-OV-3 ovarian; 91.2% in the assay with IGROV1 ovarian; 101% in the assay on OVCAR-3 ovarian; 101% in the assay on HS 578T breast; 104% with NCI/ADR-RES ovarian.
In the case of `COc1ccc2c(c1)O/C(=C\c1cccc(OCC(=O)Nc3nc4c(s3)CCCC4)c1)C2=O`, the growth with SK-MEL-2 melanoma was 82.5%; in the assay on EKVX NSCLC, 90.2%; with SN12C renal, 53.8%; with TK-10 renal it was 115%; in the assay with ACHN renal, 97.4%; in the assay with CAKI-1 renal, -100% (active). In addition, the growth in the assay with A498 renal was 88.8%; in the assay on CCRF-CEM leukemia, -67.9% (active); with MOLT-4 leukemia, 25.3%; with RPMI-8226 leukemia, 49.6%; with OVCAR-8 ovarian, -23.4% (active); with OVCAR-5 ovarian it was 103%. Also, the growth is 62.4% with OVCAR-4 ovarian, 41.5% in the assay with OVCAR-3 ovarian, 84% in the assay on HS 578T breast and -9.46% (active) with NCI/ADR-RES ovarian.
For `O=S(=O)(Nc1ccc(Br)c(Cl)c1)c1ccc(-c2cnc(C3CC3)o2)cc1`, the growth is 34.4% with SK-MEL-2 melanoma; 33.9% in the assay on EKVX NSCLC; 41.1% in the assay on SN12C renal; 47.5% in the assay on UO-31 renal; 46.4% with ACHN renal; 30.9% in the assay on CAKI-1 renal. Further, the growth with A498 renal is -18.2% (active); with CCRF-CEM leukemia it was 19.3%; in the assay with MOLT-4 leukemia, 27.6%; with RPMI-8226 leukemia it was 20.5%; in the assay with OVCAR-8 ovarian, 20.4%; in the assay on OVCAR-4 ovarian, 46.3%. Moreover, the growth in the assay with SK-OV-3 ovarian is 36.3%; in the assay on IGROV1 ovarian, 26.8%; in the assay with OVCAR-3 ovarian, -19.6% (active); with HS 578T breast it was 10% (active); in the assay on NCI/ADR-RES ovarian, -15.2% (active).

The values above are taken from PubChem BioAssay (NCI).
